Source: PubChem BioAssay (several laboratories)
TcdB inh – TcdB glycohydrolase inhibition; P18177; TcdB glycohydrolase enzymatic assay, plate reader; inhibition, % at 9.99 µM; actives 0.24% (n = 350,000); AID 652162; in the data active means inhibition above about 10%
Target sequence (P18177 whole entry, looked up): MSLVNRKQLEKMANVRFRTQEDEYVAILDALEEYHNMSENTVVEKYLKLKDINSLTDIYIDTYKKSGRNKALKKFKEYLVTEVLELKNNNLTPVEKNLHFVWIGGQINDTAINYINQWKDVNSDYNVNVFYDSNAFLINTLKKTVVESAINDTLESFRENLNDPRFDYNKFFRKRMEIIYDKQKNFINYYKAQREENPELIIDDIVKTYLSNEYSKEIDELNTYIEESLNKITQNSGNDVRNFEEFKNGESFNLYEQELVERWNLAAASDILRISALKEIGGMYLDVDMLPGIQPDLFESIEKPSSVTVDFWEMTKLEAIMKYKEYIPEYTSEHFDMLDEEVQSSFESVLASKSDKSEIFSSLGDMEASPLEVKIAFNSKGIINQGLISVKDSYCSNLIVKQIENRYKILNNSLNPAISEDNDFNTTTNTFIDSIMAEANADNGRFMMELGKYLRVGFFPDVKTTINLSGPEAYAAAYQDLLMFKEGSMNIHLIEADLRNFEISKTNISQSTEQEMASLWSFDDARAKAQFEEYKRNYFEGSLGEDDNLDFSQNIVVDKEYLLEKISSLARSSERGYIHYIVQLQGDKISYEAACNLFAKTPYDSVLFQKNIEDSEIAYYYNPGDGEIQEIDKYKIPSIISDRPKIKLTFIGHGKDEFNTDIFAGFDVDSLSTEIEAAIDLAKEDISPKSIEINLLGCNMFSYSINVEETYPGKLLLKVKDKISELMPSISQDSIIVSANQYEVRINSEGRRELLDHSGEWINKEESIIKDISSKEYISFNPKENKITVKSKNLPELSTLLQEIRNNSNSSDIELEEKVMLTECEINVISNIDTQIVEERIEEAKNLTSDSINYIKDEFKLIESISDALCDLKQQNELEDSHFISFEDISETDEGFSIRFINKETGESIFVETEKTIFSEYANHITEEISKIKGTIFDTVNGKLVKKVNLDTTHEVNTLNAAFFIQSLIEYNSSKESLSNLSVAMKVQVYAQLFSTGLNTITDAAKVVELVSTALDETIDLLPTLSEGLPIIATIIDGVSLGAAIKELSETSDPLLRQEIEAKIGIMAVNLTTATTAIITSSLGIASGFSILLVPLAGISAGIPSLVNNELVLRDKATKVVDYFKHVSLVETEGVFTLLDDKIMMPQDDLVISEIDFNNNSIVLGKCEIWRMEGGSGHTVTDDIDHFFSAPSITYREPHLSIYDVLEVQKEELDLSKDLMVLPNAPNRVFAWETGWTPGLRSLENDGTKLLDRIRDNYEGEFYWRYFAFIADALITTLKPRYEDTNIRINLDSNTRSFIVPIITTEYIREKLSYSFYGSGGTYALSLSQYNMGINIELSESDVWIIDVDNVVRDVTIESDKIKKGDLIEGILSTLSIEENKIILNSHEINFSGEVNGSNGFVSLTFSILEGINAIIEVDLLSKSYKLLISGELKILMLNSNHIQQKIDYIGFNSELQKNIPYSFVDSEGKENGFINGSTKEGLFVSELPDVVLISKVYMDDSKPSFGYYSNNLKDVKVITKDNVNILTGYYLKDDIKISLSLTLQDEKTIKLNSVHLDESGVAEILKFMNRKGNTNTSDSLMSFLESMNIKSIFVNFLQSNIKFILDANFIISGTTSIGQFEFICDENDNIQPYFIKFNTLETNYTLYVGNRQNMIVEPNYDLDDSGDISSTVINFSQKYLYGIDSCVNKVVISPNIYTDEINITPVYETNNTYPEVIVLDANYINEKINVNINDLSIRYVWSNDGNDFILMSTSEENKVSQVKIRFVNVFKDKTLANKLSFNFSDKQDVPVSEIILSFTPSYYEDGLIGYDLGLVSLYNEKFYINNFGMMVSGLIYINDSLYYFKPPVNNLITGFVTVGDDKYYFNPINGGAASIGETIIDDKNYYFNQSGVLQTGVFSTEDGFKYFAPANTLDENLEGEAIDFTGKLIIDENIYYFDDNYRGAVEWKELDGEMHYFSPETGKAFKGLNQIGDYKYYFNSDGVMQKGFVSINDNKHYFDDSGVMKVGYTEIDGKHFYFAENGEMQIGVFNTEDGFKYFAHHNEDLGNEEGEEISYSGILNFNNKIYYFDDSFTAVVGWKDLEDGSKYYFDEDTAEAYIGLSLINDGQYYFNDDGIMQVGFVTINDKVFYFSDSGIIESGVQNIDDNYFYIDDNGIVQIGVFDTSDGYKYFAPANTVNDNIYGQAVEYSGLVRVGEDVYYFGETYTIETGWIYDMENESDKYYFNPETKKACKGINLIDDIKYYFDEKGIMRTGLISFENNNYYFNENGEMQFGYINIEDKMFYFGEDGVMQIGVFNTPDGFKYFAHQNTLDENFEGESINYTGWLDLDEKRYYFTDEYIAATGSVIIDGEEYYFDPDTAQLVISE
Y pestis TopoI – blocks Yersinia pestis topoisomerase I activity. activity, % at 10 µM. Y. pestis Topo-I cleavage product accumulation, plate reader. AID 504884. actives 0.064% (n = 360,000); in the data active means activity above about 50%, passing the limit was not always enough
VHR inh abs – DUSP3 (human) phosphatase inhibition | actives 0.52% (n = 290,000) | inhibition, % at 13.3 µM | recombinant VHR phosphatase, pNPP absorbance | P51452; in the data active means inhibition above about 50%
BioA inh-1 – inhibitors of Mycobacterium tuberculosis BioA enzyme; purified M. tuberculosis BioA enzyme, plate reader; inhibition, % at 9.99 µM; actives 0.096% (n = 360,000); AID 602481; in the data active means inhibition above about 40%
Vc quorum ag – inducers of Vibrio cholerae quorum light production without autoinducers; actives 0.16% (n = 350,000); activation, % at 18.7 µM; V. cholerae BH1578 lux reporter, luminescence, 6 h; AID 588436; in the data active means activation mostly above about 9.7%, no sharp cut-off
BioA inh-2 – inhibitors of Mycobacterium tuberculosis BioA enzyme; shares compounds with BioA inh-1; 310 tested, under 10 active; purified BioA enzyme, plate reader, dose response; max activity, %;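 further: top concentration of the dilution series was 10 µM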
HepG2 tox 2 – cytotoxicity in HepG2 cells. shares compounds with BioA inh-1. plate reader. max activity, %. 310 tested, under 10 active
3T3 cytotox 5 – kills NIH3T3 cells; NIH3T3 cytotoxicity, plate reader; shares compounds with BioA inh-1; 310 tested, under 10 active; activity change, negative = cytotoxicity, % at 26 µM
Hits are given with their value; i = inactive; nt = no result given. This is a sample that favours compounds with a hit; in the whole collection about 0.73% have one here. Unless noted, how the calls were made is not given here.

SMILES | TcdB inh | Y pestis TopoI | VHR inh abs | BioA inh-1 | Vc quorum ag | BioA inh-2 | HepG2 tox 2 | 3T3 cytotox 5
COCC(=O)N1CC[C@@H]2[C@@H](CO)N(C)c3ccc(-c4ccc(F)cc4)cc3[C@@H]21 | nt | nt | nt | 61 | nt | i | i | i
CCC(=O)N1CC[C@@H]2[C@@H](CO)N(C)c3ccc(-c4cccc(F)c4)cc3[C@@H]21 | nt | nt | nt | 68 | nt | i | i | i
NC(=O)CSc1nnc2n(N)c(=O)c3ccccc3n12 | i | i | nt | i | i | nt | nt | nt
O=C(c1cccc(F)c1)N1CC[C@@H]2[C@H]1c1cc(-c3cccc(F)c3)ccc1N[C@@H]2CO | nt | nt | nt | 73 | nt | i | i | i
CSc1cccc(NC(=S)NC(=O)CCc2ccccc2)c1 | i | i | i | i | i | nt | nt | nt
O=C(c1cccc(F)c1)N1CC[C@@H]2[C@H](CO)Nc3ccc(-c4cccc(F)c4)cc3[C@@H]21 | nt | nt | nt | 41 | nt | i | i | i
Cc1nnc(N2CCC(C(=O)N3CCCCC3)CC2)c2nn(-c3ccc(Cl)cc3)c(C)c12 | nt | i | i | 51 | i | i | i | i
O=C(CC1CC1)Nc1ccc2c(c1)[C@H]1C[C@H](CC(=O)NC3CCCCC3)O[C@@H](CO)[C@H]1O2 | i | nt | nt | i | nt | nt | nt | nt
CC(=O)c1ccc(NC(=O)C2CC(=O)N(Cc3ccccc3)C2)cc1 (stereo not drawn) | nt | i | i | 74 | i | i | i | i
Cc1nc2nc(SCC(=O)N3CCOCC3)nn2c(C)c1Cc1c(F)cccc1Cl | nt | i | i | 94 | i | i | i | i
CN(C(=O)CS(=O)(=O)c1cn(CC(=O)N2CCCC2)c2ccccc12)c1ccccc1 | i | i | i | i | i | nt | nt | nt
Cc1c(COc2ccc3ccccc3c2)nnn1CC(=O)NS(=O)(=O)c1ccccc1C(F)(F)F | i | i | nt | i | i | nt | nt | nt
CCCNC(=O)C[C@H]1CC[C@@H]2[C@H](COC[C@@H](O)CN2Cc2ccc(Cl)c(Cl)c2)O1 | i | nt | nt | i | nt | nt | nt | nt
C[C@H](CO)N1C[C@H](C)[C@@H](CN(C)C(=O)C2CCOCC2)Oc2ncc(C3=CCCCC3)cc2C1=O | i | nt | nt | i | nt | nt | nt | nt
Cc1ccc(-c2nn(CCC(=O)Nc3cccnc3)c(=O)c3ccccc23)cc1 | i | i | i | 89 | i | i | i | i
O=C(Nc1ccc(N2CCOCC2)c(Cl)c1)c1cccnc1 | nt | i | i | 47 | i | i | i | i
CO[C@H]1CN(C)C(=O)c2cc(NC(=O)C3CC3)ccc2OC[C@@H](C)N(C(=O)Cc2ccccn2)C[C@@H]1C | i | nt | nt | i | nt | nt | nt | nt
Nc1nc(CN2CCOCC2)cs1 | nt | i | i | i | i | nt | nt | nt
CCOC(=O)c1c(N)sc(C(N)=O)c1C | nt | i | i | 58 | i | i | i | i
O=C(c1ccc2c(c1)OCO2)N1CC[C@@H]2[C@H](CO)Nc3ccc(-c4ccc(F)cc4)cc3[C@@H]21 | i | nt | nt | 90 | nt | i | i | i
CCOC(=O)C1CCN(C(=O)Nc2ccc3nccnc3c2)CC1 | nt | i | i | i | i | nt | nt | nt
CC(=O)c1ccc(C(=O)N2CCCC(CO)(Cc3ccccc3C)C2)s1 (stereo not drawn) | i | i | i | 54 | i | i | i | i
Cc1nc2nc(SCC(=O)N3CCC4(CC3)OCCO4)nn2c(C)c1Cc1ccccc1 | nt | i | i | 74 | i | i | i | i
COc1ccc(NC2CCCN(C(=O)c3ccc(C(C)=O)s3)C2)cc1 (stereo not drawn) | i | i | i | 84 | i | i | i | i
CN1c2ccc(-c3cccc(F)c3)cc2[C@H]2[C@H](CCN2C(=O)c2ccncc2)[C@@H]1CO | nt | nt | nt | 69 | nt | i | i | i
SMILES | TcdB inh | Y pestis TopoI | VHR inh abs | BioA inh-1 | Vc quorum ag | BioA inh-2 | HepG2 tox 2 | 3T3 cytotox 5
C[C@@H]1CN([C@H](C)CO)C(=O)c2cccc(NC(=O)C3CC3)c2O[C@@H]1CN(C)S(=O)(=O)c1cccs1 | i | nt | nt | i | nt | nt | nt | nt
O=C(Nc1cccnc1)c1ccc(N2CCCC2)c([N+](=O)[O-])c1 | i | i | i | 72 | i | i | i | i
CCCC#Cc1cnc2c(c1)C(=O)N([C@@H](C)CO)C[C@H](C)[C@H](CN(C)C(=O)c1ccccc1)O2 | i | nt | nt | i | nt | nt | nt | nt
O=C(Cc1ccc(Cl)cc1)NNC1CC(=O)N(c2ccc3ccccc3c2)C1=O (stereo not drawn) | i | i | i | i | i | nt | nt | nt
N#Cc1ccc(-c2ccc3c(c2)[C@@H]2[C@@H](CCN2C(=O)c2ccc(F)cc2)[C@@H](CO)N3)cc1 | nt | nt | nt | 40 | nt | i | i | i
C[C@@H]1CCCCO[C@@H](CN(C)C(=O)c2ccncc2)[C@H](C)CN([C@@H](C)CO)C(=O)c2cc(NS(C)(=O)=O)ccc2O1 | i | nt | nt | i | nt | nt | nt | nt
